From PubChem BioAssay (NCATS) come the findings set out here.

Inconclusive results are not listed. The source made the active and inactive calls. Calls come from the whole dose curve; as a rule, active = well fitted inhibition curve with a large enough effect; inconclusive = small, poorly fitted or top-dose-only effect; inactive = flat fitted curve, though single readings scatter.
% is set by controls: 0 for no effect and ±100 for the full control effect.

Calcium and integrin-binding protein 1 (Homo sapiens), sequence (Q99828 whole entry, looked up): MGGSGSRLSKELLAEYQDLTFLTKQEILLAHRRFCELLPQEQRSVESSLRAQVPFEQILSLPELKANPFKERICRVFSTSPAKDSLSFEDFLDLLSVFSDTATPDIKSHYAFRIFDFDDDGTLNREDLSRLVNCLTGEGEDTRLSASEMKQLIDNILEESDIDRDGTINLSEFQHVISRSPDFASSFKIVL

The experiment concerns the target Calcium and integrin-binding protein 1 (Homo sapiens) (UniProt Q99828). Nature of the experiment: Primary qHTS for Identification of Calcium Integrin Binding Protein 1 (CIB1) Competitor (AID 1508620).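 Note: GST tagged CIB1 binding a fluorescein labelled alphaIIb integrin peptide tracer; top concentration of the series differs between compounds.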 As to conditions: CIB1-GST / FITC-alphaIIb peptide fluorescence polarization; series mostly up to 114 µM; activity change, negative = inhibition: at the top concentration. The method, boiled down:
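Fluorescence polarization competition: CIB1-GST (1 uM final) preincubated with compound 15 min at room temperature, then FITC-labeled alphaIIb peptide (100 nM final) added for another 15 min. Polarization read at Ex 480/Em 540.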
(In general: qHTS replaces the single test concentration by a dilution series.)
Consider `Cc1noc(Nc2sc3c(c2-c2nc4ccccc4s2)CCNC3)n1`, for which the “activity change, negative = inhibition” value is 2.87% (inactive).
Turning to `Fc1ccc(-c2nnc(CCCCSc3nnc(-c4cccc5ccccc45)o3)o2)cc1`, the “activity change, negative = inhibition” value was 3.92% (inactive).
As for `Cc1cnc(N2CCC(C(N)=O)CC2)nc1-c1cccc(N(C)C)c1`, the “activity change, negative = inhibition” value is -1.73% (inactive).
For the compound `Cc1ccc(S(=O)(=O)Nc2ccc(NS(=O)(=O)c3ccc(C)cc3)c3ncccc23)cc1`, the “activity change, negative = inhibition” value is -1.3% (inactive).
Regarding `Cc1ccc2nsnc2c1S(=O)(=O)Nc1cccc2cccnc12`, the “activity change, negative = inhibition” value is -4.15% (inactive).
In the case of `Cc1cc(C=CC#N)cc(C)c1Nc1nc(Nc2ccc3c(c2)OCO3)c2[nH]cnc2n1`, the “activity change, negative = inhibition” value was -15.5% (inactive).
On to `Cc1noc(C)c1-c1ccc2ncnc(NCc3ccc(C(F)(F)F)cc3)c2c1`, for which the “activity change, negative = inhibition” value is 1.92% (inactive).
As to `COc1ccc(CN(Cc2ccccc2)S(=O)(=O)c2ccccc2)cc1COc1ccc(NC(C)=O)cc1`, the “activity change, negative = inhibition” value was -0.55% (inactive).
For the compound `O=C1c2ccccc2C(=O)N1c1cnc2ccccc2c1`, the “activity change, negative = inhibition” value was 3.71% (inactive).
As for `CCOC(=O)c1ccc(-n2cnc3c(c2=N)C(c2cccc(OC)c2)c2c(ccc4ccccc24)O3)cc1` (stereo unspecified), the “activity change, negative = inhibition” value is 15.9% (inactive).
As to `CC(C)c1ccccc1-c1ncc(F)c(NCc2ccc(-c3cccnc3)s2)n1`, the “activity change, negative = inhibition” value was -0.0334% (inactive).
For `Cc1ccccc1C(=O)N1CCc2cc(-c3nc(NC(=O)c4ccc5c(c4)OCO5)sc3C)ccc21`, the “activity change, negative = inhibition” value was 0.109% (inactive).
As to `N=c1c2c(ccn1Cc1ccccc1)Oc1ccc3ccccc3c1C2c1ccccc1` (stereo unspecified), the “activity change, negative = inhibition” value was 9.47% (inactive).
Consider `Cc1noc(C)c1-c1ccc2ncnc(NCc3ccc(F)cc3)c2c1`, for which the “activity change, negative = inhibition” value was 1.07% (inactive).
Turning to `O=C(Nc1ccc(Cl)c(Cl)c1)Nc1nnc(-c2ccc(F)cc2)s1`, the “activity change, negative = inhibition” value was 3.35% (inactive).
`FC1(F)Oc2ccc(-c3ccc4ncnc(NCc5cccs5)c4c3)cc2O1`: the “activity change, negative = inhibition” value was 4.67% (inactive).
